# A number with no mark means an inactive call. Records with an inconclusive call do not appear. Active and inactive are the calls of the source. Unless noted, the call rests on the fitted dose curve; in most records, active means well fitted curve in either direction with a large enough effect (not every such curve was filed as active); inconclusive means small, poorly fitted or top-dose-only effect, or another doubt; inactive means flat fitted curve, though single readings scatter.
# Key:
# [1] = biological target: Lysosomal acid glucosylceramidase (Homo sapiens) (UniProt P04062); assay: Glucocerebrosidase-p2 (AID 348; in the data active means potency below about 10 µM; further: potency means the concentration at half of the fitted maximal effect); settings: purified GBA, blue fluorogenic substrate, 40 min
# Sequence of Lysosomal acid glucosylceramidase (Homo sapiens) (P04062 whole entry, looked up): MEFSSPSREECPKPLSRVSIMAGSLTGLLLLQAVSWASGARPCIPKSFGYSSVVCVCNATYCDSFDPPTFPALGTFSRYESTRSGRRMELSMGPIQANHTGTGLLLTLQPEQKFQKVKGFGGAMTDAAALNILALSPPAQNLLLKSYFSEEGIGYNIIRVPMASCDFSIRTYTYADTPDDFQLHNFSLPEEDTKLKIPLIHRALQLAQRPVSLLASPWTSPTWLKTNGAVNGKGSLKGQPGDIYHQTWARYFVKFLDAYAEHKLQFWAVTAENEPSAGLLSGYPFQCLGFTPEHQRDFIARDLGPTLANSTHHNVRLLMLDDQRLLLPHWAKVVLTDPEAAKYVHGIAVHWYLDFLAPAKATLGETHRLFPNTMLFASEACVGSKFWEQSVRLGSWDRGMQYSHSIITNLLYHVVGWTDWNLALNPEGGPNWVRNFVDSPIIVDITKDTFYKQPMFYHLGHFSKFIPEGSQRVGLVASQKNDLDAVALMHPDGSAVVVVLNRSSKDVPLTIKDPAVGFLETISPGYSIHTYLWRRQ
# Method in brief: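 Compounds titrated from 0.6 nM upwards against 0.2 nM enzyme in pH 5.9 citric acid/KH2PO4, taurocholate, tween-20; blue fluorogenic substrate 80 uM, 40 min room temperature, stopped and read Ex 365/Em 440 for AC50.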
# [2] = AP1 Signaling Pathway (AID 357); settings: ME-180 AP-1-bla reporter, EGF-induced, beta-lactamase ratio, 5 h; at 7.69 µM (top of the series) unless noted;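 further: ME-180 reporter cells stimulated with EGF at its EC50 level; on the % scale 0 is the no-effect control and ±100 the full control effect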
# Method in brief: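 In this screen, ME-180 cells in Opti-MEM with 0.5% dialyzed FBS received EC50 EGF and compound titrations for 5 h. AP-1 reporter beta-lactamase was detected via CCF4 ratio, giving AC50 for positive and negative modulators.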
# [3] = Stat Signaling Pathway (AID 446); settings: ME-180 SIE beta-lactamase reporter, IL-6 stimulated, 5 h; at 7.69 µM (top of the series) unless noted;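 further: ME-180 cervical cancer cells given 40 pM IL-6 alongside compound; SIE-controlled beta-lactamase reporter measured as 460/530 nm FRET emission ratio; on the % scale 0 is the no-effect control and ±100 the full control effect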
# Method in brief: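 Screening format detects activators and inhibitors alike: ME-180 SIE-bla cells stimulated at 40 pM IL-6 for 5 hrs with compound, then dual-emission beta-lactamase read at 405 nm excitation.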
# [4] = biological target: Glucocorticoid receptor (Homo sapiens) (UniProt P04150); assay: GR-GFP Redistribution (AID 450;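 active means compounds whose dose series gives a full or clear partial fitted curve of increased nuclear translocation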; further: potency means the concentration at half of the fitted maximal effect); settings: U2OS GR-GFP nuclear translocation, laser cytometry, 2 h
# Sequence of Glucocorticoid receptor (Homo sapiens) (P04150 whole entry, looked up, the tested form may be a part): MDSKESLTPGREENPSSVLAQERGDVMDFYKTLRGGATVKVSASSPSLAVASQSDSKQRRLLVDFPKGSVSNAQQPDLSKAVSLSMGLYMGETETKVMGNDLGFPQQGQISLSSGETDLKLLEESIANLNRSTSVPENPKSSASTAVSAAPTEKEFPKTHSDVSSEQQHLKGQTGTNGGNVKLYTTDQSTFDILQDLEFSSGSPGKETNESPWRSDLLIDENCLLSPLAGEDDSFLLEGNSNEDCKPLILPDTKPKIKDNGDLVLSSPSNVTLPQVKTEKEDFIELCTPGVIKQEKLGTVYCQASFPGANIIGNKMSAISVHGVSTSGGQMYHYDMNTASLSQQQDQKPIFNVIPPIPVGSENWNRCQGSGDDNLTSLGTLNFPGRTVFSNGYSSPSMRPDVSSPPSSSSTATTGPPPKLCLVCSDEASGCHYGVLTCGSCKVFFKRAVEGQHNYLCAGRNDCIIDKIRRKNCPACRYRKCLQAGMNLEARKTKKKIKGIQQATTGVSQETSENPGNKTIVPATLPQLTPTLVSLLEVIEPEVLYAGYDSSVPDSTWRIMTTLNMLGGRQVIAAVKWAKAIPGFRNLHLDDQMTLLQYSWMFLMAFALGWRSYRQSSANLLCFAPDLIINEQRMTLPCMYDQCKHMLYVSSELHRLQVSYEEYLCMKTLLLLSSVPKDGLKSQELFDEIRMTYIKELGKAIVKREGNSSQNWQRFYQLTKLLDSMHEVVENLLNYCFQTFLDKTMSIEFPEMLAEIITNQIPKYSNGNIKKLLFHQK
# [5] = biological target: Glucocorticoid receptor (Homo sapiens) (UniProt P04150); assay: GR-EFC Redistribution (AID 451; calls by dose curve; further: potency means the concentration at half of the fitted maximal effect); settings: CHO-K1 GR-EFC translocation, beta-gal luminescence, 2 h
# Method in brief: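 CHO-K1 cells expressing nuclear EA and GR-ED fragments of b-gal; compounds titrated up to 46 uM final, 2 h at 37 C. GR nuclear translocation read as complemented b-gal luminescence after 1 h RT detection.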
# [6] = biological target: Mitogen-activated protein kinase 10 (Mus musculus) (UniProt Q61831); assay: JNK3 AlphaScreen Assay (AID 530); settings: JNK3 lysate, c-Jun phosphorylation; series mostly up to 11.4 µM;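 further: kinase came from lysate of stimulated human HepG2 cells; signal reports phosphorylation of biotinylated GST-cJun 1-79 at Ser73 with 10 µM ATP; on the % scale 0 is the no-effect control and ±100 the full control effect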
# Method in brief: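 qHTS format: compounds tested as titrations against IL-1beta/TNF-alpha-activated HepG2 lysate JNK3 with biotin-GST-cJun substrate and 10 uM ATP at room temperature. Loss of anti-phospho-cJun AlphaScreen signal indicates inhibition.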
# [7] = biological target: 3',5'-cyclic-AMP phosphodiesterase 4B (Homo sapiens) (UniProt Q07343); assay: qHTS Assay for Inhibitors of PDE-IV (AID 607; active means well fitted activation curve with a large enough effect in the main read-out, with a control signal flat, not every such curve was filed as active; further: % of control where 0% means no effect); settings: HEK293 ACTOne CNG channel cells, membrane potential fluorescence; series mostly up to 22.9 µM
# Sequence of 3',5'-cyclic-AMP phosphodiesterase 4B (Homo sapiens) (Q07343 whole entry, looked up): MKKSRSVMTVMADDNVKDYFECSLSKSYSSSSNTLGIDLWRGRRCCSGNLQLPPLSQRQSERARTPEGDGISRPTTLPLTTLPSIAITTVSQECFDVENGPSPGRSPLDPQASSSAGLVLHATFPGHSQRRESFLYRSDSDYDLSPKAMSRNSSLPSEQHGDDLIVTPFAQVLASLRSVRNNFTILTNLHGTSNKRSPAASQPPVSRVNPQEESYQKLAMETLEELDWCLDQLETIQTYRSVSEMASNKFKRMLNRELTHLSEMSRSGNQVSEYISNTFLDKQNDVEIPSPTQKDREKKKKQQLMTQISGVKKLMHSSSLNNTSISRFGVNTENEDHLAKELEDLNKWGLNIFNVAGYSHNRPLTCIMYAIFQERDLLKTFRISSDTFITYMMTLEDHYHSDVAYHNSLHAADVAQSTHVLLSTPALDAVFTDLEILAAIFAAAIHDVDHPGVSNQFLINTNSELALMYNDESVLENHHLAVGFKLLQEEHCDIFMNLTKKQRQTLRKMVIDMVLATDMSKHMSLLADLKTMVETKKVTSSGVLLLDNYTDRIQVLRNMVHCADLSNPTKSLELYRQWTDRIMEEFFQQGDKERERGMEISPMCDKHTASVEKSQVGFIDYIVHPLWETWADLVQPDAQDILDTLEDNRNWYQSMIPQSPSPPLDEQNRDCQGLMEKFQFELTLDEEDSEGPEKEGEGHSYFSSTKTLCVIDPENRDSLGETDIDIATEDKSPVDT
# Method in brief: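 The readout is membrane depolarisation from a cAMP-sensing CNG channel, detected with a potential dye at ex 535/em 590. Cells were HEK293-derived (endogenous PDE-IV) at 1000 cells/well, titrated up to 22.9 uM final.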
# [8] = NFAT Signaling Pathway (AID 444); settings: Jurkat NFAT-bla M1, carbachol, beta-lactamase ratio, 5 h; at 7.69 µM (top of the series) unless noted;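 further: carbachol stimulus at about its EC50 of 1 µM final; on the % scale 0 is the no-effect control and ±100 the full control effect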
# Method in brief: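 Jurkat cells with NFAT-driven β-lactamase reporter and co-expressed M1 receptor, stimulated with carbachol (final 1 uM, ~EC50), compound titration, 5 h at 37 °C. CCF4 loaded 1 h at RT; 460/530 nm ratio gave %activity and AC50.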
# [9] = biological target: Cytochrome P450 3A4 (Homo sapiens) (UniProt P08684); assay: qHTS Assay for Activators of Cytochrome P450 3A4 (AID 885; active means well fitted curve in the direction sought with a large enough effect; an effect the other way counts as inactive or inconclusive; further: nearly all actives have a fitted effect of over 65% in size); settings: recombinant CYP3A4, Luciferin-PPXE luminescence, 60 min; series mostly up to 11.4 µM
# Sequence of Cytochrome P450 3A4 (Homo sapiens) (P08684 whole entry, looked up): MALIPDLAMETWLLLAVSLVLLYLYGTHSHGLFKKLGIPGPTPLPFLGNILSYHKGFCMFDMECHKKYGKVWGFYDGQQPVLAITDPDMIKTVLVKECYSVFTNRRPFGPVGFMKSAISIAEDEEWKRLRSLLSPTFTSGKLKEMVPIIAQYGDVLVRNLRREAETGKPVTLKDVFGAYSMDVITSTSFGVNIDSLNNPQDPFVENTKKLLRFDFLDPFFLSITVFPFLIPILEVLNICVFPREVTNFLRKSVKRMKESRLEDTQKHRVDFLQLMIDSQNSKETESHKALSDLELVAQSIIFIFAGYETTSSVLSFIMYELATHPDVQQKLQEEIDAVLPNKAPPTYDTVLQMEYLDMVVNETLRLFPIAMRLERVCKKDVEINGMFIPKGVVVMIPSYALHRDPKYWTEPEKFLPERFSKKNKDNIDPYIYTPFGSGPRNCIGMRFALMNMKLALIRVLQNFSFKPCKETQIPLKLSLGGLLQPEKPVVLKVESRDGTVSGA
# Method in brief: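 Steps: enzyme/substrate mix dispensed; compound added, 10 min RT; NADPH regeneration solution added, 60 min RT; luciferin detection buffer stops reaction; 20 min later luminescence measured.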
# [10] = biological target: Ubiquitin carboxyl-terminal hydrolase 1 (Homo sapiens) (UniProt O94782); assay: Inhibitors of USP1/UAF1: Pilot qHTS (AID 504865; active means well fitted curve in the direction sought with a large enough effect; an effect the other way counts as inactive or inconclusive;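 further: rhodamine fluorescence freed from ubiquitin-rhodamine substrate followed over time; top concentration of the series differs between compounds; on the % scale 0 is the no-effect control and ±100 the full control effect; nearly all actives have a fitted effect of over 35% in size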); settings: purified USP1/UAF1, Ub-rhodamine cleavage fluorescence; series mostly up to 114 µM
# Sequence of Ubiquitin carboxyl-terminal hydrolase 1 (Homo sapiens) (O94782 whole entry, looked up): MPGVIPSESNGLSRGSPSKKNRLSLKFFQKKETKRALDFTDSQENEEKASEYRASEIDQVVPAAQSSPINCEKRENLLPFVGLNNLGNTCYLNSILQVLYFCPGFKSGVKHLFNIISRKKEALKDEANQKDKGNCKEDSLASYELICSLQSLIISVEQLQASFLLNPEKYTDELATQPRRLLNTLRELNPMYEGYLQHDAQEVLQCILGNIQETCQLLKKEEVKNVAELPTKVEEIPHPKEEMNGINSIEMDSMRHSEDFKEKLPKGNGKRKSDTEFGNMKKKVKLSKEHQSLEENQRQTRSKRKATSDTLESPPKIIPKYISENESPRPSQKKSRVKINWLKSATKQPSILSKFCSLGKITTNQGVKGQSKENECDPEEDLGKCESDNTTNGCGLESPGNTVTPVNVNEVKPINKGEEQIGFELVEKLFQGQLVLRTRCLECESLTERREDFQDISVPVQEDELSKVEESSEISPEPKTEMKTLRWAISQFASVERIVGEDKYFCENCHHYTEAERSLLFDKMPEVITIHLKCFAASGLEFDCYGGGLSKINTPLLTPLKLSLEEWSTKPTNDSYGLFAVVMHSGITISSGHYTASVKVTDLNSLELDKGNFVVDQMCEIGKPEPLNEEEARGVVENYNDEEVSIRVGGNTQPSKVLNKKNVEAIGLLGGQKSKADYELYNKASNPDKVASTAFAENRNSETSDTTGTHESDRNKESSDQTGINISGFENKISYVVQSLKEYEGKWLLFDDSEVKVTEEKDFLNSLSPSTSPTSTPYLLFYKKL
# Method in brief: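 Enzyme-free wells gave the negative control, while test wells held 1nM USP1/UAF1 preincubated with compound for 15 min at room temperature. Ub-Rho at 150nM final started the reaction, and fluorescence at 480/540 nm was recorded kinetically.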
# [11] = biological target: Cytochrome P450 2C9 (Homo sapiens) (UniProt P11712); assay: qHTS Assay for Inhibitors and Substrates of Cytochrome P450 2C9 (AID 883; active means well fitted curve in the direction sought with a large enough effect; an effect the other way counts as inactive or inconclusive; further: potency means the concentration at half of the fitted maximal effect; nearly all actives have a fitted effect of over 60% in size); settings: recombinant CYP2C9, luciferin-H luminescence, 60 min; series mostly up to 11.4 µM
# Sequence of Cytochrome P450 2C9 (Homo sapiens) (P11712 whole entry, looked up): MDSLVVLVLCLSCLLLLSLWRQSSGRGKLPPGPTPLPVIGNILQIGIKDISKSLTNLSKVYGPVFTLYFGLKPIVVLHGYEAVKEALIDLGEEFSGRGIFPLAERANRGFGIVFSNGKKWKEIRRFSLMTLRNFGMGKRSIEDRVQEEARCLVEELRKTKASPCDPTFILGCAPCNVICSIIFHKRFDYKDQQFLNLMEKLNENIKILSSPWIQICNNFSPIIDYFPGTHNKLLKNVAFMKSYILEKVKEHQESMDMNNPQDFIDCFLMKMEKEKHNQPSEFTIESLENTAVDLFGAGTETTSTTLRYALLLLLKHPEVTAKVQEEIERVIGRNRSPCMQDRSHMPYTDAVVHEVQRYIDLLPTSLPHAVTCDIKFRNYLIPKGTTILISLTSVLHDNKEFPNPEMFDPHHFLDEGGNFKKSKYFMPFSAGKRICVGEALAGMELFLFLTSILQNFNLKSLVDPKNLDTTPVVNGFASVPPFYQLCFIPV
# Method in brief: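 10nM CYP2C9 + 100uM Luciferin-H (=KM), 25mM KPO4; cpd 10 min 37C; NADPH regen, 60 min 37C; stop/detect with P450 Glo-Buffer 20 min; luminescence. Norm. to 57uM sulphaphenazole as full inhibition.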
# [12] = qHTS Assay for Identification of Small Molecule Agonists for Hypoxia Response Element Signaling Pathway (AID 914; active means well fitted activation curve with a large enough effect in the signal ratio, with a control signal flat, not every such curve was filed as active; the % refers to the signal ratio; further: % of control where 0% means no effect); settings: ME-180 (cervical carcinoma) HRE-bla reporter, beta-lactamase ratio, CoCl2, 17 h; activation: active compounds read high
# Method in brief: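 Positive modulation of EC50 CoCl2-induced hypoxia response element signaling is measured in ME-180 cells with a beta-lactamase reporter. Compounds are titrated, incubation runs 17 hours, and %Activity derives from the blue/green ratio.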
SMILES,Potency [1],"activity change, negative = inhibition [2]","activity, negative = inhibition [3] [%]",Potency [4] [µM],Potency [5] [µM],Potency [6],Potency [7],"activity change, negative = inhibition [8]",Potency [9],Potency [10],Potency [11],activation [12] [%]
CC(=O)Nc1ccc2c(c1)/C(=C/c1ccc([N+](C)(C)C)cc1)c1ccccc1-2,9.02 µM (active),-9.13%,4.17,> 46,> 9.22,inactive,inactive,–,–,–,–,–
COc1ccc(-c2nc3cnc(N4CCNCC4)nc3n(Cc3cccc(OC)c3)c2=O)cc1,> 11.4 µM,109% [activator] (active),–,> 9.22,> 46,–,inactive,101% [activator] (active),inactive,–,–,–
COc1ccc(NCc2c(O)ccc3ccccc23)cc1,> 11.4 µM,-6.4%,-5.4,> 46,> 9.22,inactive,inactive,–,–,–,–,–
COc1ccccc1-c1nc(NCCc2cnc[nH]2)c2ccccc2n1,> 11.4 µM,17.1%,22.8,> 46,> 46,inactive,inactive,–,–,inactive,–,–
Nc1ncnc2nc(-c3ccc(C[P+](c4ccccc4)(c4ccccc4)c4ccccc4)cc3)[nH]c12,> 11.4 µM,3.32%,1.06,> 46,> 9.22,inactive,inactive,–,–,–,–,–
O=[N+]([O-])c1ccc2c(N=Nc3ccc4ccccc4c3O)c(O)cc(S(=O)(=O)O)c2c1,> 11.4 µM,-18.5%,–,> 46,> 9.22,–,inactive,-9.87%,inactive,–,3.16 µM (active),–
CC(C)(C)c1ccc(O)c(CN(Cc2cc(C(C)(C)C)ccc2O)c2ccccc2)c1,> 11.4 µM,4.11%,2.48,> 46,> 9.22,inactive,inactive,–,–,–,–,12.3
Fc1cccc(Cl)c1/C=N\N=C1c2ccccc2-c2ccccc21,> 11.4 µM,13.6%,6.95,> 46,> 9.22,inactive,inactive,–,–,–,–,–
CC(C)(C)C1CCC2(CC1)CCN(CCCN1CCOCC1)CC2,> 11.4 µM,11.9%,–,> 46,> 9.22,inactive,–,–,–,–,–,–
O=S1(=O)CCN(Cc2ccccn2)CC1,> 11.4 µM,0.374%,-10.3,> 46,> 9.22,inactive,inactive,–,–,–,–,–

# Source: PubChem BioAssay (NCATS)
